Laboratory results published in PubChem BioAssay AID463213 (Sanford-Burnham Center for Chemical Genomics, 2010).
About 4,100 (55%) of roughly 7,400 compounds were called active.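 Rule for the calls: active = inhibition of yeast growth at or above a set limit in either of two repeat tests at 20 µM; inactive = the rest.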 The set was probably picked from earlier hits. Only a sample is shown.

Experiment: tim10-1 ts yeast growth inhibition, retested – single concentration, luminescence, S. cerevisiae, confirmation (AID 463213);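 note: tim10-1 mutant grown at permissive 25 °C to find synthetic lethal compounds; 0% = DMSO yeast wells and 100% = medium wells without yeast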
Conditions: S. cerevisiae tim10-1 ts strain growth, BacTiter-Glo, 24 h; at 20 µM; stronger effect = higher value

inhibition, active:
COc1cc([N+](=O)[O-])ccc1NC(=O)COC(=O)CCOc1ccc(C)cc1 63.3%, CCOc1ccccc1/C=c1\sc2nc(-c3ccco3)nn2c1=O 49.4%, CCc1nc(C)cn1S(=O)(=O)c1cc([N+](=O)[O-])ccc1Cl 47.8%, CC(=O)/C(=N\Nc1ccc(Cl)cc1Cl)Sc1cccc2cccnc12 43%, COc1ccc(/C=C(\C#N)C(=O)ONC2=NCCCCC2)cc1 66.8%, CC(C)(C)NC(=O)NC(=O)COC(=O)CCC1CCCCC1 37.9%, O=c1c(Cl)c(NCc2ccc(F)cc2Cl)cnn1C12CC3CC(CC(C3)C1)C2 44.2%, O=C(Nc1nnc(SCc2c(Cl)cccc2Cl)s1)C1CCCO1 (stereo not given) 37%, COc1ccc(/C(N)=N/OC(=O)CCCc2ccccc2)cc1 48.1%, Cc1ccc(C(=O)/C=C/c2c(C)nn(-c3ccccc3)c2Cl)cc1 38%, Cc1ccc(Oc2nc(-c3ccccn3)nc3ccccc23)cc1 35.5%, S=c1[nH]nc(-c2cccnc2)n1/N=C/C(Cl)=C\c1ccccc1 33.9%, COC(=O)CSc1snnc1-c1ccc(Cl)c(Cl)c1 31.9%, CCN1/C(=C\c2ccc3ccccc3[n+]2CC)Sc2cc(C)ccc21 59%, Cc1cccc(NC(=S)Nc2ccc(Cl)c(Cl)c2)c1 50.9%, O=C(/C=C/Sc1ncn[nH]1)c1ccc(Cl)cc1 69.7%, c1ccc(-c2nnc3n2NC(c2ccc4c(c2)OCO4)S3)cc1 (stereo not given) 34%, Nc1ccccc1SC(C[N+](=O)[O-])c1ccccc1 (stereo not given) 47.1%, Cc1nnnn1/C(=C\c1ccccc1)C(=O)OCC(=O)N1CC2(C)CC1CC(C)(C)C2 (stereo not given) 48.4%, Cc1ccc(Nc2nc(-c3ccc(O)cc3O)cs2)nc1 27.6%, O=C1Nc2ccc(Br)cc2/C1=N/N=C/C1=C(N2CCOCC2)C(=C\c2ccccc2)/CC1 59.5%, Clc1ccc(Nc2ccc3ccccc3n2)cc1 50.6%, Cc1nc2sc(C(=O)c3ccccc3)c(N)c2c2c1CCCC2 37.9%, COCCNC(=O)/C(C#N)=C/c1cccc(OCc2ccccc2)c1 70.2%, COc1ccc(Cn2c(-c3ccc(Cl)cc3)c[n+]3ccccc23)cc1 32.9%, Cc1cccc(NC(=S)NCc2ccc3[nH]c4c(c3c2)CCCC4)c1 35.3%, CN(C(=O)CC(NC(=O)c1ccccc1)(c1ccccc1)c1ccccc1)c1ccccc1 31.1%, Fc1ccc(/C=N/Nc2nc(-c3cccnc3)nc3ccccc23)cc1 33.9%, O=C(c1ccc2nc(N3CCOCC3)sc2c1)N1CCN(c2ccc(Cl)cc2)CC1 41.5%, CC1CCc2c(sc3nc4n(c(=O)c23)CCS4)C1 (stereo not given) 37.5%, CCOC(=O)c1ccc(N2C(=O)CC(N3CCC(C(=O)OCC)CC3)C2=O)cc1 (stereo not given) 47.8%, O=C(/C(=C/c1cccc(Cl)c1)c1nc2ccccc2[nH]1)c1ccccc1 38.7%, Cc1cc(Nc2ccccc2)n(C(=O)c2ccc(N)cc2)n1 39.9%, CC(C)NC(=O)/C(C#N)=C\c1ccc(N(C)C)c(Br)c1 46.5%, CC(Nc1nc(C(F)(F)F)nc2ccccc12)c1cccs1 (stereo not given) 30.1%, O=C(ON=C1CCN(S(=O)(=O)c2ccccc2)CC1)c1ccc(Cl)cc1 61%, Nc1ccccc1Sc1ccc(C(F)(F)F)cc1[N+](=O)[O-] 61.2%, Cc1cccc(NC(=O)c2ccc([N+](=O)[O-])o2)c1 50.1%, C/C(=N/NC(=O)c1cc(Cl)ccc1O)C12CC3CC(CC(C3)C1)C2 34.1%, Cc1cc(C)nc(S/C=C/C(=O)c2ccccc2)n1 71%, CCOC(=O)Cc1csc(NC(=O)CSc2ccc(Br)cc2)n1 31.3%, c1ccc(-c2nc(NCc3ccco3)c3ccccc3n2)cc1 42%, CCCCCC1CCC(c2nnc(SCC(C)=O)o2)CC1 (stereo not given) 39.2%, O=C1c2ccccc2C(=O)c2c1cccc2N1CCN(Cc2ccccc2)CC1 32%, CCOC(=O)C(=Cc1ccccc1OC)C(=O)OCC 30.1%, Cc1ccccc1Nc1nnc(SCC(=O)c2cc3ccccc3o2)s1 33.8%, O=C(CSc1cccc2cccnc12)N/N=C/c1cccnc1 36%, CCCCC(O)(CCCC)C(=O)NN(C(=O)CCl)c1ccccc1 36.3%, CN(C)CCN(C(=O)C1=COCCO1)c1nc2ccc(Cl)cc2s1 69%, CCCCCCCCn1c2c(c(=N)c3c1CCC3)CCCC2 30.4%

inhibition, inactive:
CCOC(=O)c1c(CN2CCOCC2)n(-c2ccccc2)c2ccc(O)cc12 22.6%, COc1ccc(/C=C/C2=CC(C)(C)NC(=S)N2)c(OC)c1 20.4%, C=CCCC(=O)Nc1nc(C)c(-c2csc(Nc3ccc(Cl)cc3)n2)s1 19.9%, Cc1ccc(C(=O)CCC(=O)N(C)CC(=O)Nc2c(Cl)cccc2Cl)cc1 -3%, CCOC(=O)C1Cn2c(nc3c(c2=O)C(C)(CC)Cc2ccccc2-3)S1 (stereo not given) 10%, COc1ccc(-c2cc(C3CCN(c4ncccc4[N+](=O)[O-])CC3)[nH]n2)cc1 30.2%, COc1cc(NS(=O)(=O)c2ccc3ccccc3c2)c2ncccc2c1 27.8%, C/C(=N\NC(=S)NCc1ccccc1)C1CCCCC1 26.9%, CCc1nc2ccc(C(=O)N3CCN(c4cccc(Cl)c4)CC3)cc2nc1CC 24.6%, COc1ccc(Nc2nc(N)nc(CSC(=S)N3CCC(C)CC3)n2)cc1 29.9%, CCOC(=O)N1CCN(C(=O)c2cc3c(-c4ccc(Cl)cc4)nn(C)c3s2)CC1 22.4%, CSc1nnc2ccc(-c3ccc(C)cc3)nn12 24.9%, O=C(CN1CCN(c2ccc(F)cc2)CC1)Nc1cccc(C(F)(F)F)c1 23.8%, CCc1ccc(-c2cc3c(=O)n(CC(=O)NCCCN4CCN(Cc5ccccc5)CC4)nc(C)n3n2)cc1 -46.4%, N#C/C(=C\c1cccnc1)C(=O)Nc1ccc(SC(F)F)cc1 17.2%, CCOc1ccccc1N1CCN(C(=O)c2ccc3[nH]c(C)c(C)c3c2)CC1 16.4%, COc1ccc2nc(Nc3nc4cc5c(cc4s3)OCCO5)sc2c1 1.5%, CCOC(=O)c1ccccc1N1C(=O)C2Sc3[nH]c(=O)sc3C(/C=C/c3ccccc3)C2C1=O (stereo not given) 15.4%, COc1ccc2nc(NC(=O)[C@@H]3CCCN3C(=O)c3cccs3)sc2c1 19.9%, C/C(=N\Nc1nc(Nc2ccccc2)nc(N2CCOCC2)n1)c1cccs1 24.8%, COC(=O)c1cc(S(=O)(=O)N2CCN(c3cc(C)ccc3C)CC2)c[nH]1 17.7%, COc1ccccc1NC(=O)C1=C(C)Nc2nnnn2C1c1cccc(Br)c1 (stereo not given) 28.7%, COc1cc(Cl)c(C)cc1NC(=O)CSc1nnc(-c2ccco2)n1CC(C)C 24.4%, Nc1ccc(-c2nnc(-c3ccc(-c4ccccc4)cc3)o2)cc1 25.1%, Cn1c(C(=O)OC(C(=O)NC2CCCCC2)c2ccccn2)cc2sccc21 (stereo not given) 17.9%, S=C(NCc1ccc(Cl)cc1)NC12CC3CC(CC(C3)C1)C2 3.55%, CNC(=O)c1csc(Cc2c(Cl)sc3ccc(Cl)cc23)n1 20.5%, Cc1ccc(C)c(N2CCN(C(=O)CCCCn3c(=O)[nH]c4ccccc4c3=O)CC2)c1 17.4%, COc1ccc(CCNCc2c(-c3ccccc3)n(C)c3ccccc23)cc1 19.6%, CC(C)c1cc(C(N)=O)c(NC(=O)c2cccc(COc3ccc(Br)cc3)c2)s1 26.9%, O=C(c1cccc(C(=O)N2CCN(c3ccc(F)cc3)CC2)c1)N1CCN(c2ccc(F)cc2)CC1 27%, Oc1c(C(c2ccccn2)N2CCOCC2)ccc2cccnc12 (stereo not given) 16.2%, CCOC(=O)c1c(N)nn(C(=O)c2ccccc2)c1-c1ccccc1 16.3%, CCOC(=O)CSc1nc2c(c(=O)n(Cc3ccccc3Cl)c(=O)n2C)n1C 31.1%, COc1ccc(/C=C2/SC(=O)N(CCCCCC(=O)Nc3ccccc3C(=O)O)C2=S)cc1 4.8%, CC1=CC(C)(C)Nc2ccc(OC(=O)CN3C(=O)C4CCCCC4C3=O)cc21 (stereo not given) 22.8%, O=C(Nc1nnc(-c2ccccc2)o1)c1cc(-c2cccs2)nc2ccccc12 13.9%, O=C1CC(c2ccccc2)=NN1c1ccc([N+](=O)[O-])cc1 23.8%, COc1ccc(-c2oc3ncn(Cc4ccco4)c(=N)c3c2-c2ccc(OC)cc2)cc1 17.6%, O=C(c1cccs1)N(C(=O)c1cccs1)c1ccccn1 20.9%, COc1ccc(NC(=S)N2N=CCC2c2ccccc2)cc1 (stereo not given) 16.2%, C#CCN1C(=O)C(O)(CC(=O)c2cc(OC)ccc2OC)c2ccccc21 (stereo not given) 30.6%, Cn1c(CCCOc2ccc(Cl)cc2Cl)n[nH]c1=S 17.5%, CN=c1scc(-c2cc(OC)ccc2OC)n1/N=C/c1c(C)[nH]c2ccccc12 19.1%, COc1ccc(/C(C)=N/NC(=O)c2ccc3nc[nH]c3c2)cc1 -11.2%
